# The entries come from a sample that favours the strongest signals as a whole.
# Experiments:
# Assay in all cases: glycan array binding signal (z-score within array); higher = stronger binding
# Details in all cases: glycan notation: IUPAC condensed, linker removed
# [1] = target: Gal3S(b1-4)Glc6S
# How it was run: (§1)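 The Consortium for Functional Glycomics database supplied 3228 glycan arrays, of which those lacking an available protein sequence were dropped. The binding signal, a within-array Z-score, was averaged across arrays of the same protein sequence and across linkers. Negative scores can be read as non-binding.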
# [2] = target: Gal3S6S(b1-4)GlcNAc6S
# How it was run: as §1
# [3] = target: GalNAc(b1-4)Gal(b1-4)Glc
# How it was run: as §1
# [4] = target: GalNAc(b1-4)GlcNAc(b1-2)Man(a1-3)[GalNAc(b1-4)GlcNAc(b1-2)Man(a1-6)]Man(b1-4)GlcNAc(b1-4)GlcNAc
# How it was run: as §1
# [5] = target: Glc(a1-6)Glc(a1-6)Glc(a1-6)Glc
# How it was run: as §1
# [6] = target: GlcNAc(a1-4)Gal(b1-4)GlcNAc(b1-3)Gal(b1-4)[Fuc(a1-3)]GlcNAc(b1-3)Gal(b1-4)[Fuc(a1-3)]GlcNAc
# How it was run: as §1
# [7] = target: GlcNAc(b1-2)Gal(b1-3)GalNAc
# How it was run: as §1
# [8] = target: GlcNAc(b1-2)[GlcNAc(b1-4)]Man(a1-3)[GlcNAc(b1-4)][GlcNAc(b1-2)[GlcNAc(b1-6)]Man(a1-6)]Man(b1-4)GlcNAc(b1-4)GlcNAc
# How it was run: as §1
# [9] = target: GlcNAc(b1-3)Gal(b1-4)GlcNAc(b1-3)Gal(b1-4)GlcNAc(b1-3)Gal(b1-4)GlcNAc(b1-2)[GlcNAc(b1-3)Gal(b1-4)GlcNAc(b1-3)Gal(b1-4)GlcNAc(b1-3)Gal(b1-4)GlcNAc(b1-6)]Man(a1-6)[GlcNAc(b1-3)Gal(b1-4)GlcNAc(b1-3)Gal(b1-4)GlcNAc(b1-3)Gal(b1-4)GlcNAc(b1-2)Man(a1-3)]Man(b1-4)GlcNAc(b1-4)[Fuc(a1-6)]GlcNAc
# How it was run: as §1
# [10] = target: GlcNAc(b1-3)Gal(b1-4)GlcNAc(b1-3)Gal(b1-4)GlcNAc(b1-3)Gal(b1-4)GlcNAc(b1-3)Gal(b1-4)GlcNAc(b1-2)[GlcNAc(b1-3)Gal(b1-4)GlcNAc(b1-3)Gal(b1-4)GlcNAc(b1-3)Gal(b1-4)GlcNAc(b1-3)Gal(b1-4)GlcNAc(b1-6)]Man(a1-6)[GlcNAc(b1-3)Gal(b1-4)GlcNAc(b1-3)Gal(b1-4)GlcNAc(b1-3)Gal(b1-4)GlcNAc(b1-3)Gal(b1-4)GlcNAc(b1-2)Man(a1-3)]Man(b1-4)GlcNAc(b1-4)[Fuc(a1-6)]GlcNAc
# How it was run: as §1
# [11] = target: GlcNAc(b1-4)GlcNAc(b1-4)GlcNAc(b1-4)GlcNAc(b1-4)GlcNAc
# How it was run: as §1
# [12] = target: GlcNAc(b1-4)GlcNAc(b1-4)GlcNAc(b1-4)GlcNAc(b1-4)GlcNAc(b1-4)GlcNAc
# How it was run: as §1
# [13] = target: Neu5Ac(a2-3)Gal(b1-3)GlcNAc(b1-2)[Neu5Ac(a2-3)Gal(b1-3)GlcNAc(b1-4)]Man(a1-6)[Neu5Ac(a2-3)Gal(b1-3)GlcNAc(b1-2)Man(a1-3)]Man(b1-4)GlcNAc(b1-4)GlcNAc
# How it was run: as §1
# [14] = target: Neu5Ac(a2-3)Gal(b1-3)GlcNAc(b1-6)GalNAc
# How it was run: as §1
# [15] = target: Neu5Ac(a2-3)Gal(b1-4)GlcNAc(b1-2)Man(a1-3)[Neu5Ac(a2-6)Gal(b1-4)GlcNAc(b1-2)Man(a1-6)]Man(b1-4)GlcNAc(b1-4)GlcNAc
# How it was run: as §1
# [16] = target: Neu5Ac(a2-3)Gal(b1-4)[Fuc(a1-3)]GlcNAc(b1-6)[Gal(b1-3)]GalNAc
# How it was run: as §1
# [17] = target: Neu5Ac(a2-3)Gal6S(b1-4)GlcNAc
# How it was run: as §1
# [18] = target: Neu5Ac(a2-6)Gal(b1-4)GlcNAc(b1-2)Man(a1-3)[Neu5Ac(a2-6)Gal(b1-4)GlcNAc(b1-2)Man(a1-6)]Man(b1-4)GlcNAc(b1-4)GlcNAc
# How it was run: as §1
# [19] = target: Neu5Ac(a2-6)Gal(b1-4)GlcNAc(b1-2)Man(a1-3)[Neu5Ac(a2-6)Gal(b1-4)GlcNAc(b1-2)Man(a1-6)]Man(b1-4)GlcNAc(b1-4)[Fuc(a1-6)]GlcNAc
# How it was run: as §1
# [20] = target: Neu5Ac(a2-6)GalNAc(b1-4)GlcNAc6S
# How it was run: as §1
# [21] = target: Neu5Ac(a2-8)Neu5Ac(a2-3)Gal(b1-3)GalNAc(b1-4)[Neu5Ac(a2-3)]Gal(b1-4)Glc
# How it was run: as §1
# [22] = target: Neu5Ac(a2-8)Neu5Ac(a2-3)[GalNAc(b1-4)]Gal(b1-4)Glc
# How it was run: as §1
# [23] = target: Neu5Ac(a2-8)Neu5Ac(a2-8)Neu5Ac(a2-3)[Gal(b1-3)GalNAc(b1-4)]Gal(b1-4)Glc
# How it was run: as §1
# [24] = target: Neu5Ac(a2-8)Neu5Ac(a2-8)Neu5Ac(a2-8)Neu5Ac(a2-3)[GalNAc(b1-4)]Gal(b1-4)Glc
# How it was run: as §1
# [25] = target: Neu5Ac(a2-8)Neu5Gc(a2-3)Gal(b1-4)GlcNAc
# How it was run: as §1
binder,measurement,setting,value
OGAA (protein) MVQKESQATLEERESELSSNPAASAGASLEPPAAPAPGEDNPAGAGGAAVAGAAGGARRFLCGVVEGFYGRPWVMEQRKELFRRLQKWELNTYLYAPKDDYKHRMFWREMYSVEEAEQLMTLISAAREYEIEFIYAISPGLDITFSNPKEVSTLKRKLDQVSQFGCRSFALLFADIDHNMCAADKEVFSSFAHAQVSITNEIYQYLGEPETFLFCPTEYCGTFCYPNVSQSPYLRTVGEKLLPGIEVLWTGPKVVSKEIPVESIEEVSKIIKRAPVIWDNIHANDYDQKRLFLGPYKGRSTELIPRLKGVLTNPNCEFEANYVAIHTLATWYKSNMNGVRKDVVMTDSEDSTVSIQIKLENEGSDEDIETDVLYSPQMALKLALTEWLQEFGVPHQY,glycan array binding signal (z-score),[1],-0.088
same,glycan array binding signal (z-score),[2],-0.045
same,glycan array binding signal (z-score),[3],-0.096
same,glycan array binding signal (z-score),[4],-0.075
same,glycan array binding signal (z-score),[5],-0.081
same,glycan array binding signal (z-score),[6],0.075
same,glycan array binding signal (z-score),[7],-0.094
same,glycan array binding signal (z-score),[8],-0.071
same,glycan array binding signal (z-score),[9],-0.048
same,glycan array binding signal (z-score),[10],-0.029
same,glycan array binding signal (z-score),[11],-0.126
same,glycan array binding signal (z-score),[12],-0.102
same,glycan array binding signal (z-score),[13],0.068
same,glycan array binding signal (z-score),[14],-0.047
same,glycan array binding signal (z-score),[15],-0.118
same,glycan array binding signal (z-score),[16],-0.025
same,glycan array binding signal (z-score),[17],-0.047
same,glycan array binding signal (z-score),[18],-0.079
same,glycan array binding signal (z-score),[19],-0.088
same,glycan array binding signal (z-score),[20],-0.012
same,glycan array binding signal (z-score),[21],-0.107
same,glycan array binding signal (z-score),[22],-0.086
same,glycan array binding signal (z-score),[23],-0.094
same,glycan array binding signal (z-score),[24],-0.107
same,glycan array binding signal (z-score),[25],-0.042

# From the supplement of paper PMC8728848
